Bioassay records deposited in PubChem BioAssay by National Center for Advancing Translational Sciences (NCATS).
HCV inh = inhibitors of hepatitis C virus infection; Potency, µM (top dose mostly 41.8 µM), without a hit: at the top dose activity change, negative = inhibition, actives largely listed as inhibitors; Huh7.5.1 HCVcc-Cre infection, luciferase reporter, 44 h; hit rate 3.4% among 340,000; note: potency is the fitted concentration of half-maximal effect
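Infectious HCV cell culture screen: compound-treated cells (1,000/well, pre-plated 4 h) are infected with HCVcc-Cre at roughly 0.5 moi and grown 44 h. Infection is quantified by luciferase signal after 15 min substrate incubation at room temperature.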
HCMV inh = human cytomegalovirus inhibition | HFF cells, HCMV-luciferase reporter, 72 h; stronger effect = lower value | activity change, negative = inhibition, % at 57.5 µM | hit rate 4.5% among 410,000 | AID 1259415; in the data active = activity change below about -60%; inconclusive = no clear call, values can overlap the other calls; inactive = above about -39%
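Cell-based, HFFs, 1000 cells/well, 16 h 37C; cpds in DMSO + HCMV-luc, MOI 1 PFU/cell; 72 h 37C; OneGlo luminescence after 5 min RT; norm. to buffer vs Salinomycin 10uM.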
Lassa entry inh = Lassa virus entry inhibition; Lassa virus pseudotype entry inhibition, cell reporter; Potency, µM (top dose mostly 37.9 µM), without a hit: top-dose activity change, negative = inhibition, most hits filed as inhibitors; hit rate 1.2% among 300,000; AID 540256; calls by dose curve; tested in HEK293 cells; note: potency is the fitted concentration of half-maximal effect; nearly all actives have a fitted effect of over 50% in size
FBPA Giardia inh = Giardia lamblia aldolase inhibition. A8B2U2. purified Giardia FBPA. Potency, µM (titrated, usually from 59.6 µM), for the others: at the top dose activity, negative = inhibition, actives largely listed as inhibitors. hit rate 0.71% among 290,000; note: potency is the fitted concentration of half-maximal effect; nearly all actives have a fitted effect of over 55% in size
Target sequence (A8B2U2 whole entry, looked up): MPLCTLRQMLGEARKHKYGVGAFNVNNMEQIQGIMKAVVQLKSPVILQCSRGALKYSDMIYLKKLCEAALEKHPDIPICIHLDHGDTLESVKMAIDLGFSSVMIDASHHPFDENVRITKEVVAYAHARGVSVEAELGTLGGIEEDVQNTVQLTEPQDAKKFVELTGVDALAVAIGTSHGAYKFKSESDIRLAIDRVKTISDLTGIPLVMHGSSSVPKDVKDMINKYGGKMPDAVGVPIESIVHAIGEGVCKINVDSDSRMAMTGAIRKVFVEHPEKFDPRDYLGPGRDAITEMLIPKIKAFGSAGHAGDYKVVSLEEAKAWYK
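40 nM FBPA preincubated 10 min at RT with compound (up to 57.5 uM final), then substrate plus GAPDH/TPI/NAD/arsenate coupling and diaphorase/resazurin added. Fluorescence read after 20 min at RT, 525/598 nm.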
MARV entry inh = Marburg virus entry inhibition | Marburg virus pseudotyped entry inhibition, cell reporter | Potency, µM (highest dose often 37.8 µM), without a hit: at the highest dose activity change, negative = inhibition, usual class: inhibitors | hit rate 1.8% among 300,000 | AID 540276; calls by dose curve; tested in HEK293 cells; note: potency is the fitted concentration of half-maximal effect
FMDV antiviral = foot and mouth disease virus antiviral activity; hit rate 1.2% among 410,000; FMDV antiviral cell-based qHTS; Potency, µM (top dose mostly 57.9 µM), without a hit: top-dose activity change, negative = inhibition, usual class: inhibitors; calls by dose curve; tested in HEK293T cells; note: read-out not given here; potency is the fitted concentration of half-maximal effect; nearly all actives have a fitted effect of over 45% in size
The depositor's hits bear a star; ? = inconclusive; . = no result shown; ! = not confirmed by another sample; [ ] = another dose, or the depositor's remark. Rows were chosen to be rich in hits. Some 8.3% of all compounds tested hit in one or more screens of this group. Unless noted, calls come from the whole dose curve; as a rule, active = well fitted curve in the direction sought with a large enough effect; inconclusive = small, poorly fitted or top-dose-only effect, or another doubt; inactive = no such curve, though single readings can be large; an effect the other way counts as inactive or inconclusive. % is set by controls: 0 for no effect and ±100 for the full control effect.

SMILES	HCV inh	HCMV inh	Lassa entry inh	FBPA Giardia inh	MARV entry inh	FMDV antiviral
O=C(Cn1cnc2c(nnn2Cc2ccc(F)cc2)c1=O)NCc1ccc(F)cc1	?	-4.4	?	0.9%	?	5.3%
ClC1=C(Cl)[C@]2(Cl)[C@@H]3[C@H]4C[C@H]([C@@H]5O[C@H]45)[C@@H]3[C@@]1(Cl)C2(Cl)Cl	.	.	.	.	.	-29.2%
O=Cc1ccc(O)c2ncccc12	?	.	?	?	?	-15.4%
Cc1nc(N2CCOCC2)c2c(C(=O)N3CCN(c4cc(Cl)ccc4C)CC3)c(C)oc2n1	.	-9.5	-15.8%[46.1 µM]	.	.	-18.3%
CCOc1cc(/C=C/C(=O)OCC(=O)NC2CCS(=O)(=O)C2)ccc1OCc1ccccc1 (centres undefined)	12.6µM*	-13.9	-25.0%	-2.0%	26.3%[46.1 µM]	-14.6%
Cc1ccc(C)c(N(C)C(=O)c2cc3c(=O)[nH]c4ccc(C)cc4c3s2)c1	8.91µM*	?	.	1.1%	-0.6%	-29.8%
COc1ccc2[nH]c(C)c(CCNC(=S)Nc3cc(C)ccc3C)c2c1	?	-60.6*	4.0%	3.7%	-6.0%	-3.5%
CC1CCCN(C(=O)c2ccc3c(=O)n(Cc4ccc5c(c4)OCO5)c(=S)[nH]c3c2)C1 (centres undefined)	?	-86.8*	-27.0%	-8.1%	-19.6%	?
O=C(NCCc1cccs1)C1CC(c2cccc(F)c2)=NO1 (centres undefined)	3.55µM*	-11.7	.	9.8%	.	-2.8%
Brc1ccc(C2=Nn3c(nnc3-c3ccncc3)SC2)cc1	.	.	.	.	1.1%	.
C=CCN=C1NN=C(c2cc(C)n(CC=C)c2C)CS1	?	-88.2*	?	-9.7%	?	17.8µM*
CCOC(=O)c1c(C)n(-c2ccccc2)c2ccc(O)cc12	10µM*	?	-18.1%	-1.2%	0.4%[46.1 µM]	?
COc1cc(/C=N/NC(=O)c2sc(N)c(C#N)c2C)cc(Br)c1O	?	-67.0*	?	-0.4%	?	-7.1%
CCCCOc1nc2ccccc2nc1[C@H](C#N)C(=O)NC1CCCCC1	.	.	.	.	15.7%	.
Cc1ccc(NC(=S)NC(=O)/C=C/c2ccco2)c(O)c1	?	-63.9*	-23.1%[46.1 µM]	-28.4%	-18.0%[46.1 µM]	?
O=C(c1cccc(F)c1)N1CCC[C@@]2(CCN(c3ccccn3)C2)C1	.	.	.	-0.5%	.	-5.2%
COc1cc(C)c(Cl)cc1S(=O)(=O)NCCc1c(C)[nH]c2ccccc12	.	8.5	-12.2%[46.1 µM]	.	-17.9%[46.1 µM]	32.8%
Cc1ccc(OCC(=O)c2cc(C)c(C)cc2C)c([N+](=O)[O-])n1	-15.2%	67.2	-5.1%	-17.6%	-0.8%	-17.8%
O=C(Nc1nnc(C2=COCCO2)o1)c1cccc([N+](=O)[O-])c1	17.8%	13.5	15.2%	.	5.8%	-15.9%
O=C(O)CC1S/C(=N\N=C2CCCCCCC2)N(c2ccccc2)C1=O (centres undefined)	11.2%	-103.9*	11.6%	2.8%	-12.4%[46.1 µM]	-10.6%
COc1ccc(CN2CCN(C(C)=O)CC2)cc1OC1CCN(C(=O)c2ccc3[nH]c(C)c(C)c3c2)CC1	.	.	.	.	.	-17.2%
Cc1ccc(NC(=O)c2ccc([N+](=O)[O-])o2)c(C)c1	14.1µM*	-24.6	.	-15.6%	.	-9.2%
COc1ccc(CNC(=O)Cn2nc(C(F)(F)F)c(Br)c2C)cc1	-15.5%	-6.0	.	-0.9%	.	-15.0%
CSc1ccc(C(=O)N2CCc3c(cnc(C)c3CNC(=O)c3cncs3)C2)cc1	.	.	.	.	.	10.9%
C=C(C)COc1ccc(-c2ncncc2-c2ccccc2)c(O)c1	-18.6%	-39.6	0.2%[46.1 µM]	7.9%	-2.4%[46.1 µM]	-4.5%
SMILES	HCV inh	HCMV inh	Lassa entry inh	FBPA Giardia inh	MARV entry inh	FMDV antiviral
O=C(c1ccc2c(c1)N(Cc1cccc(Cl)c1)C(=O)c1ccccc1S2(=O)=O)N1CCc2ccccc21	.	14.1	?	.	.	-8.9%
COc1ccc(C(=O)NN(C)c2nc(-c3ccccc3)nnc2C(F)(F)F)cc1	8.1%	-13.4	-10.5%	3.5%	7.8%	-24.2%
Clc1ccc(CN2CCC(c3nc4ccc(Cl)cc4[nH]3)CC2)cc1	?	-65.5*	?	0.1%	11.2µM*	?
O=C(CSc1oc(-c2ccc(F)cc2)nc1S(=O)(=O)c1ccccc1)NCC1CCCO1 (centres undefined)	-7.7%	-63.6*	-19.9%	-6.5%	?	-12.4%
CCc1ccc(-c2nc(CN3CCC(C(=O)N4CCN(c5ccccn5)CC4)CC3)c(C)o2)cc1	11.2µM*	-16.0	?	3.3%	?	25.1µM*
Cc1ccc(C)c(C(=O)CSc2nc3ccccc3c(=O)[nH]2)c1	14.8%	-66.2*	-12.7%	-1.3%	-23.2%[46.1 µM]	2.5%
